Experimental data as given in PubChem BioAssay AID652058 (Broad Institute, 2013).
Among all 1,200 compounds or so, about 870 (72%) were called active. About 3% were inconclusive and are not listed.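 Rule for the calls: active = every test run fits a falling curve whose half-maximal concentration is at most twice the top valid dose; inconclusive = runs disagree, or flat 30 to 70% inhibition, or poor fit; inactive = every run inactive: flat, rising or weaker potency.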 The set was probably picked from earlier hits. Not all results are given here. Results with a measured potency or affinity are listed apart.

Assay: blockers of HIV-1 ZM109 envelope-driven cell-cell fusion – HeLa effector, CEM target cells, luciferase, cherry-pick, dose response (AID 652058);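 note: 0% = neutral control wells and -100% = maraviroc 300 nM wells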
Conditions: HeLa Env/CEM cell fusion, 16-24 h; series mostly up to 35 µM; activity change, negative = inhibition: at the top concentration

Activity change, negative = inhibition, inactive:
CCOC(=O)c1cnc2ccc(OCC)cc2c1NCc1ccccc1OC 69% [at 16 µM], COc1ccc(NC(=O)C2(C)CCN2Cc2ccccc2OC(F)F)cc1OC (stereo not given) -0.246%, COc1ccc(OC2C(=O)N(Cc3ccc4c(c3)OCO4)C2c2cccs2)cc1 (stereo not given) -20%, Cc1cc(C(=O)N2CCC(C(=O)O)CC2)c(C(F)(F)F)o1 -39.7%, CCOc1ccc(OCc2cccc(C(=O)N/N=C/c3cccnc3)c2)cc1 -7.2%, CCCOc1ccc(C(F)(F)F)cc1NC(=O)CCc1c(C)noc1C -36.3%, Cc1ccc(C)c(CNc2ccc(S(=O)(=O)N3CCCCC3)cc2)c1 -10.3%, Cc1ccc(S(=O)(=O)N[C@H]2C=C[C@H](CC(=O)N3CCC(Cc4ccccc4)CC3)O[C@H]2CO)cc1 45.1%, O=C(C[C@@H]1C[C@H]2c3cc(NC(=O)NC4CCCCC4)ccc3O[C@H]2[C@@H](CO)O1)NCc1ccncc1 4.35%, CN1CCN(C(=O)C[C@H]2C[C@@H]3c4cc(NS(C)(=O)=O)ccc4O[C@@H]3[C@H](CO)O2)CC1 -13.8%, O=C(C[C@@H]1C[C@H]2c3cc(NC(=O)Nc4ccc(F)cc4)ccc3O[C@H]2[C@H](CO)O1)NCC1CC1 105%, O=C(Nc1ccc(F)cc1)Nc1ccc2c(c1)[C@H]1C[C@@H](CC(=O)N3CCCCC3)O[C@H](CO)[C@H]1O2 58.6%, CCCNC(=O)C[C@H]1C[C@H]2c3cc(NC(=O)CN(C)C)ccc3O[C@H]2[C@H](CO)O1 0%, CCCNC(=O)C[C@H]1C[C@H]2c3cc(NC(=O)CN(C)C)ccc3O[C@H]2[C@@H](CO)O1 -10.1%, O=C1c2cccnc2C(Nc2ccc(S(=O)(=O)N3CCCCC3)cc2)N1Cc1ccccc1 (stereo not given) -24.9%, COc1ccc(COC(=O)C2=C(C)NC(=O)NC2c2ccc(OC)cc2)cc1 (stereo not given) -25.8%, Cc1cccc(NC(=O)C2CCN(S(=O)(=O)c3ccc4c(c3)OCCCO4)CC2)n1 -15.6%, CCc1ccc(-c2nc(CN3CCC(C(=O)NCCc4ccc(OC)c(OC)c4)CC3)c(C)o2)cc1 -27.3%, O=C(Nc1ccc(N2CCN(C(=O)c3ccccc3)CC2)c(Cl)c1)c1cccnc1 -32.6%, COc1ccccc1CCNCc1ccc(OC)c(OCc2ccccc2)c1 -24.2%, CCN1C(=O)[C@H]2[C@@H](c3ccc(C(F)(F)F)cc3)N[C@]3(CCCN(Cc4ccccc4)C3=O)[C@H]2C1=O 94.4%, Cc1ccc(-n2nc3c(c2NC(=O)c2ccco2)CS(=O)C3)cc1 (stereo not given) 89.7%, FC(F)(F)c1nc(-c2cccs2)ncc1-c1nnnn1-c1ccc(Cl)cc1 130%, C[C@H](CO)N1C[C@H](C)[C@H](CN(C)S(=O)(=O)c2ccc(F)cc2)Oc2ccc(NS(=O)(=O)c3ccccc3)cc2CC1=O -27.6%, Cc1ccc(S(=O)(=O)Nc2ccc3c(c2)C(=O)N([C@H](C)CO)C[C@@H](C)[C@H](CN(C)S(=O)(=O)c2ccc(F)cc2)O3)cc1 13.2%
